One assay deals with AACS. As to the kind of experiment: pooled miR-30 sensor sort-seq; sequence = guide strand. The settings on record: shRNA.
The sequence TTGGAATCTTTGAAAGGTCTAT gave a sensor-assay potency score (higher = more potent) of 0.0735.

In the case of TTTCGATGTGTCCACAACCTCA, the sensor-assay potency score (higher = more potent) is -1.33.

As to TGATTCTGCAGTAGTCGCCATG, the sensor-assay potency score (higher = more potent) was -0.951.

As for TTTTCTGCATAGTTGAGCCGAC, the sensor-assay potency score (higher = more potent) was -0.296.

In the case of TACAGATCCAGGGTCTCGGGGT, the sensor-assay potency score (higher = more potent) was -0.361.

With TTACAGTGCACACGGGTGCGGC, the sensor-assay potency score (higher = more potent) was -0.808.

TTTGACGGCAACTTCCACTTTC registered a sensor-assay potency score (higher = more potent) of -0.286.

Regarding TCTGTCATTCTCTTTGTGCCGC, the sensor-assay potency score (higher = more potent) is 0.211.

As for TAGGCCTTTAACCACCTGCTGC, the sensor-assay potency score (higher = more potent) was -1.19.

As for TTGATTCTGCAGTAGTCGCCAT, the sensor-assay potency score (higher = more potent) is 0.104.

In turn, TTGAGGGTGCCGTCACTCCGGC yielded a sensor-assay potency score (higher = more potent) of -1.01.

Sequence TAGCACAGGAGGATGTCACTGC came in with a sensor-assay potency score (higher = more potent) of 0.828.

Another assay addresses AADACL2. Described as above. The conditions noted are these: shRNA.
Consider TTTTATTTCAGCATCATTCTGC, for which the sensor-assay potency score (higher = more potent) worked out at 0.839.

The sequence TTCAGCATCATTCTGCACCTGT returned a sensor-assay potency score (higher = more potent) of 0.443.

TATCTCTTATCCTAAGACCTAG registered a sensor-assay potency score (higher = more potent) of -0.412.

Sequence TAAATGTACAAGTTTTAGCGAT displayed a sensor-assay potency score (higher = more potent) of -0.754.

The sequence TTTTGTAAGAATTTTTTCCAAA gave a sensor-assay potency score (higher = more potent) of -1.07.

Sequence TTGTAACATACATAAGTCCATC had a sensor-assay potency score (higher = more potent) of -1.14.

TACAACAACAGCATCAAGCGTG yielded a sensor-assay potency score (higher = more potent) of -0.148.

Regarding TAAACAGATGTCTTGACTCCAG, the sensor-assay potency score (higher = more potent) is -0.578.

Take TTGGCAAGTACAATCGTACTGG: the sensor-assay potency score (higher = more potent) was 0.407.

Take TAACATACATAAGTCCATCATC: the sensor-assay potency score (higher = more potent) was -1.34.

TAACTGAGAATCATTGGCCAAC displayed a sensor-assay potency score (higher = more potent) of -1.39.

Turning to TTTTTGGCAAGTACAATCGTAC, the sensor-assay potency score (higher = more potent) is -0.474.

A further assay deals with AADACL3. The assay is described as above. The conditions noted are these: shRNA.
TATGCTTAGGTAACTTGCGGTA displayed a sensor-assay potency score (higher = more potent) of -0.306.

As to ATCCGTGACCACAACATCGGGA, the sensor-assay potency score (higher = more potent) is 0.0942.

Sequence TAGATCAGGATCTGAGCCCGGA yielded a sensor-assay potency score (higher = more potent) of 0.297.

Take TACAACAGTGAATTGTCCCGGA: the sensor-assay potency score (higher = more potent) was found to be 0.727.

TTCATGATGACCTCTTGCCAGG registered a sensor-assay potency score (higher = more potent) of -1.37.

Turning to TTTTCTTGTACAACAGTGAATT, the sensor-assay potency score (higher = more potent) was -1.64.

As for TAGCAGATGAAACTCCAGGTGA, the sensor-assay potency score (higher = more potent) was -0.205.

For TTGTTGACAAACCACTGCGGCT, the sensor-assay potency score (higher = more potent) is -1.56.

As to TTACTTCCAAGTAAGCAGCTTC, the sensor-assay potency score (higher = more potent) was 0.308.

The sequence TTATGCTTAGGTAACTTGCGGT gave a sensor-assay potency score (higher = more potent) of 0.0464.

Sequence TATGTCATCTTCTGCAATCAGG yielded a sensor-assay potency score (higher = more potent) of -1.03.

On to TTTCATGATGACCTCTTGCCAG, for which the sensor-assay potency score (higher = more potent) was -1.07.

Another assay has as its target AATK. The description is as above. The settings on record: shRNA.
Consider TAGCTCATCCTCGCCAGTCAGC, for which the sensor-assay potency score (higher = more potent) is -1.1.

TTCTGATCTCAGCGGAACCGGG had a sensor-assay potency score (higher = more potent) of -1.21.

With TAGTCCTCTCTGTACTTGCAGT, the sensor-assay potency score (higher = more potent) was -1.18.

Source of the values: the OligoGym collection.
Note: reference of the scale not given here.
